This is an account of results in PubChem BioAssay.

Assay [1] in a line: inhibitors of TNFa-induced NFkB p65 translocation, primary screen, imaging, HUVEC, MLSMR starter and 10KST1 sets (AID 438;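 active = inhibition above 20% together with a positive visual image hit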;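 note: compound added about 3h40 before a 20 min TNFalpha stimulation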;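 for inhibition: signal is the nuclear over cytoplasmic p65 intensity ratio per well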). The conditions noted are these: HUVEC TNFa-induced p65 nuclear translocation; cell count: measured here: nuclei count (cytotoxicity indicator), at 2.08 µM; inhibition: at 2 µM, stronger effect = higher value, 0% TNFa-plus-vehicle, 100% no-TNFa wells.
Assay [2] in a line: reduction of polyQ htt aggregates in cells – imaging, exon1htt(103Q)mCFP cells, high-content imaging, primary screen (AID 483;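 active = visual image review flags a hit and inhibition of aggregation exceeds 20%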;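 note: compound exposure lasted 3 days before fixation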;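 for nuclei count: percent of the per-plate median nuclei count of sample wells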). As to conditions: exon1htt(103Q)mCFP cell line, aggregate imaging, at 2 µM; inhibition of aggregation: stronger effect = higher value; nuclei count: measured here: cell count, toxicity.
Assay [3] in a line: endothelial E-selectin expression blockers – imaging, HUVEC, immunofluorescence, MLSMR starter and 10KST1 sets, primary screen (AID 487;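 active = visually confirmed hit in the image check and inhibition above 20%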;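 for inhibition: signal is fraction of cell area covered by stained E-selectin grains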;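 for nuclei count: 100% = median nuclei count of all wells on the same plate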). As to conditions: HUVEC TNFalpha-induced E-selectin immunofluorescence imaging, at 2 µM; inhibition: stronger effect = higher value; nuclei count: measured here: cell number, toxicity.
Assay [4] addresses Voltage-gated potassium channel subunit beta-2 (Rattus norvegicus) (UniProt P62483). Nature of the assay: inhibitors of rat Kvbeta2 reductase activity – biochemical, NADPH fluorescence, primary screen (AID 622;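 active = fluorescence slope higher than the sample average by over 3 SD, cut at about -0.22 in these data, passing the limit was not always enough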;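 note: slope of raw intensity against log time taken from 70 to 1610 s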). The conditions noted are these: recombinant KvBeta, 4-cyanobenzaldehyde reduction, at 10 µM, stronger effect = higher value.
Assay [5] has the same target. Description: enhancers of rat Kvbeta2 NADPH turnover – biochemical, NADPH fluorescence, primary screen (AID 623;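 active = NADPH fluorescence slope more negative than the mean of all samples by about 3 SD, 99.7% confidence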;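 note: fluorescence intensity change per second fitted from 20 to 320 s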). As to conditions: Recombinant KvBeta, NADPH fluorescence decrease slope, 10 min; at 10 µM; stronger effect = lower value.
Assay [6] concerns the target Alpha-2C adrenergic receptor (Homo sapiens) (UniProt P18825). Nature of the assay: compounds altering alpha2C-coupled GIRK flux – cell-based, HEK293 alpha2C/GIRK1/2, thallium flux, primary screen (AID 624;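 active = fluorescence slope after compound addition differing from the mean of all screened samples at 99.7% confidence, in either direction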;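 note: slope of fluorescence ratio to pre-addition baseline per second over 15 to 24 s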). As to conditions: thallium flux BTC fluorescence, at 10 µM, actives lie on both sides.
The nature of assay [7]: blockers of RIG-like receptor reporter activation – cell-based, Sendai virus stimulus, luciferase, 10K MLSCN set, TLR/RLR signaling modifier project, primary screen (AID 602276;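 active = inhibition at or above 50% at 10 µM; inactive = inhibition below 50%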;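 note: firefly luciferase from ISG56 promoter only with Renilla not read in this screen; 0% = Sendai virus plus DMSO and 100% = medium plus DMSO without virus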). The conditions noted are these: HEK293 RL24 IRF3 luciferase reporter, at 10 µM, stronger effect = higher value.
Assay [8] is described as follows: TLR3 IRF3 reporter activation blockers – cell-based, poly I:C stimulus, luciferase, 10K MLSCN set, primary screen (AID 602277). As to conditions: HEK293-TLR3 RL24 IRF3 luciferase reporter, at 10 µM, stronger effect = higher value. (In general: A reporter such as luciferase makes a cellular process visible.)

The source made the active and inactive calls.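 Rule for the calls, unless noted: active = inhibition of the reporter signal at or above 50%; inactive = inhibition below 50%.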

Sequence of Voltage-gated potassium channel subunit beta-2 (Rattus norvegicus) (P62483 whole entry, looked up): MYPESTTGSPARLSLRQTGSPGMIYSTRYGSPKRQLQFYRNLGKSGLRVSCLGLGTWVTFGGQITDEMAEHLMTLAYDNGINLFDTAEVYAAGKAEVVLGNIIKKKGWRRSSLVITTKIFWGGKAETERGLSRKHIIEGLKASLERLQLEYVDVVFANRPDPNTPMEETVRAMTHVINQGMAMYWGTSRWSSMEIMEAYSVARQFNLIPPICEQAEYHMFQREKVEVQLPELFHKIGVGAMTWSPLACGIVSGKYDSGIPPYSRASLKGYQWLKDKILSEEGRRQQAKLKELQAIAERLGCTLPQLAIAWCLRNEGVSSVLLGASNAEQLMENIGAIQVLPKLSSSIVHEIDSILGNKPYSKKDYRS
Sequence of Alpha-2C adrenergic receptor (Homo sapiens) (P18825 whole entry, looked up): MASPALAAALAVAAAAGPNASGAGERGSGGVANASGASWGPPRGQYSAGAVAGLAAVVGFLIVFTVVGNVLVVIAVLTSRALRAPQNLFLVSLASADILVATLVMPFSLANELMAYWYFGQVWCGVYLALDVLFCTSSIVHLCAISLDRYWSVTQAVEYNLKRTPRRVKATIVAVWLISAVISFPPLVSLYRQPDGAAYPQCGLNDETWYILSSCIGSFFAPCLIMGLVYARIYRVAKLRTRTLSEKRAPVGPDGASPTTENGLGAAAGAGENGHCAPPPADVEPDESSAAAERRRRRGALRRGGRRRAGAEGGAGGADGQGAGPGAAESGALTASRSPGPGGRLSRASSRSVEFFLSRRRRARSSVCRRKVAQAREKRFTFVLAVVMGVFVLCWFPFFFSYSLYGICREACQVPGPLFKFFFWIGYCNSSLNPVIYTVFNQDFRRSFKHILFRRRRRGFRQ

A word on the inhibition: it is the drop in the measured response relative to a control, in per cent. Take `CCOC(=O)c1ccccc1NC(=O)c1ccc2c(=O)n3c(nc2c1)CCCCC3`: the cell count in assay [1] was determined as 472. Besides, the inhibition in assay [1] was 15.6% (inactive); in assay [3], -28.3% (inactive); in assay [7], 2.48% (inactive); in assay [8] it was 32.9% (inactive). In addition, in assay [2], the inhibition of aggregation is 9.6% (inactive). Further, the nuclei count was 114% in assay [2] and 81.5% in assay [3]. Moreover, in assay [4], the fluorescence slope is -0.399 (inactive). Also, in assay [5], the NADPH fluorescence slope was -1.5e-05 (inactive). For the same compound, the slope in assay [6] is 0.00636 (inactive).

For the compound `COc1ccccc1Cn1c(-c2ccco2)nc2nc3ccccc3nc21`, the cell count in assay [1] is 612. Also, the inhibition in assay [1] was -10.5% (inactive); in assay [3] it was -13.1% (inactive); in assay [7], 1.34% (inactive); in assay [8], -13.9% (inactive). Further, in assay [2], the inhibition of aggregation was -8.4% (inactive). The nuclei count was 109% in assay [2] and 117% in assay [3]. Besides, the fluorescence slope in assay [4] was -0.366 (inactive). Besides, the NADPH fluorescence slope in assay [5] was -7.7e-06 (inactive). The slope in assay [6] was 0.00597 (inactive).

For the compound `CCN(CC)CCCN1C(=O)C(=O)/C(=C(/O)c2ccc3c(c2)OCO3)C1c1ccccn1` (centres undefined), the cell count in assay [1] worked out at 621. The inhibition was 1.8% (inactive) in assay [1], -18.3% (inactive) in assay [3], -5.97% (inactive) in assay [7] and 12.1% (inactive) in assay [8]. In assay [2], the inhibition of aggregation was 21.9% (inactive). Moreover, the nuclei count in assay [2] is 85.9%; in assay [3] it was 90.7%. The fluorescence slope in assay [4] was -0.495 (inactive). For the same compound, the NADPH fluorescence slope in assay [5] was -4.9e-05 (inactive). The slope in assay [6] is 0.00526 (inactive).

`Cc1ccc(C)c(N(CC(=O)NCc2ccco2)C(=O)CCC(=O)Nc2ccccn2)c1`: the cell count in assay [1] stood at 423. The inhibition in assay [1] is 5.1% (inactive); in assay [3] it was -41% (inactive); in assay [7], 15.1% (inactive); in assay [8], 30.2% (inactive). The inhibition of aggregation in assay [2] was -7.8% (inactive). Moreover, the nuclei count in assay [2] stood at 114%; in assay [3], 105%. Also, the fluorescence slope in assay [4] was -0.608 (inactive). The NADPH fluorescence slope in assay [5] was -1.8e-05 (inactive). Moreover, in assay [6], the slope is 0.00608 (inactive).

Regarding `O=C1C(Cl)=C(N2CCOCC2)C(=O)N1CCc1ccccc1`, the cell count in assay [1] is 373. Moreover, the inhibition was 2.8% (inactive) in assay [1], -20.9% (inactive) in assay [3], -18.6% (inactive) in assay [7] and -16.7% (inactive) in assay [8]. The inhibition of aggregation in assay [2] was -26.1% (inactive). Also, the nuclei count in assay [2] is 97.1%; in assay [3] it was 94.6%. The fluorescence slope in assay [4] was -0.356 (inactive). Also, in assay [5], the NADPH fluorescence slope is -8.5e-06 (inactive). In addition, the slope in assay [6] is 0.0076 (inactive).

On to `COc1ccc(C2c3c(oc4ccccc4c3=O)C(=O)N2Cc2ccncc2)cc1OC` (centres undefined), for which, in assay [1], the cell count worked out at 665. The inhibition was -2.6% (inactive) in assay [1], -9.9% (inactive) in assay [3], 14.3% (inactive) in assay [7] and 18.9% (inactive) in assay [8]. Further, in assay [2], the inhibition of aggregation is -6.6% (inactive). Moreover, the nuclei count amounted to 108% in assay [2] and 115% in assay [3]. Further, the fluorescence slope in assay [4] is -0.315 (inactive). Further, in assay [5], the NADPH fluorescence slope was -4.9e-05 (inactive). Besides, the slope in assay [6] is 0.00493 (inactive).

Take `CCOC(=O)c1cnc(-n2cc(C)cn2)nc1Nc1ccccc1OC`: the cell count in assay [1] is 750. The inhibition in assay [1] is -2.8% (inactive); in assay [3] it was 12.5% (inactive); in assay [7], 2.82% (inactive); in assay [8], 10.8% (inactive). In addition, the inhibition of aggregation in assay [2] is 17.8% (inactive). Also, the values for the nuclei count in assay [2] and in assay [3] were 105% and 114%, respectively. The fluorescence slope in assay [4] is -0.641 (inactive). Besides, the NADPH fluorescence slope in assay [5] was -4.8e-05 (inactive). The slope in assay [6] was 0.0064 (inactive).

With `Cc1cccc(C(=O)N2CCC(n3nnc4cc(F)ccc43)CC2)c1`, the cell count in assay [1] came out at 695. In addition, the inhibition is -12.5% (inactive) in assay [1], 13.4% (inactive) in assay [3], 5.99% (inactive) in assay [7] and 6.27% (inactive) in assay [8]. Further, the inhibition of aggregation in assay [2] is -26.4% (inactive). Further, the nuclei count stood at 101% in assay [2] and 106% in assay [3]. Moreover, in assay [4], the fluorescence slope is -0.325 (inactive). For the same compound, the NADPH fluorescence slope in assay [5] is -2e-05 (inactive). Besides, in assay [6], the slope is 0.0067 (inactive).

In the case of `CC1(C)CC(=O)C=C(Nc2ccc(OCC(F)(F)C(F)F)cc2)C1`, the cell count in assay [1] worked out at 362. Further, the inhibition in assay [1] is -0.3% (inactive); in assay [3] it was -43% (inactive); in assay [7] it was -8.49% (inactive); in assay [8], -18.3% (inactive). Also, the inhibition of aggregation in assay [2] was -25.2% (inactive). The values for the nuclei count in assay [2] and in assay [3] were 110% and 116%, respectively. Also, in assay [4], the fluorescence slope was -0.324 (inactive). In addition, in assay [5], the NADPH fluorescence slope was -1.5e-05 (inactive). Besides, in assay [6], the slope was 0.00531 (inactive).

Regarding `CN1CCN(C(=O)c2ccc(CS(=O)(=O)c3c(Cl)cccc3Cl)o2)CC1`, in assay [1], the cell count was determined as 652. Besides, the inhibition in assay [1] was -0.5% (inactive); in assay [3], -24.1% (inactive); in assay [7], 16.8% (inactive); in assay [8], 24.4% (inactive). Besides, the inhibition of aggregation in assay [2] is 11.9% (inactive). The nuclei count came to 96.9% in assay [2] and 137% in assay [3]. For the same compound, the fluorescence slope in assay [4] was -0.515 (inactive). Further, the NADPH fluorescence slope in assay [5] is -2.9e-05 (inactive). For the same compound, the slope in assay [6] is 0.00604 (inactive).

`O=C(O)C1CCCN1C(=O)c1cccs1` (centres undefined): in assay [1], the cell count is 367. Also, the inhibition is -18.4% (inactive) in assay [1], -53% (inactive) in assay [3], 5.87% (inactive) in assay [7] and 10.7% (inactive) in assay [8]. The inhibition of aggregation in assay [2] is -4.2% (inactive). For the same compound, the nuclei count in assay [2] was 105%; in assay [3] it was 117%. Further, the fluorescence slope in assay [4] is -0.487 (inactive). Further, in assay [5], the NADPH fluorescence slope is -7.9e-05 (inactive). For the same compound, in assay [6], the slope was 0.00489 (inactive).

As for `N#CCCCCn1c(-c2cncs2)nc2ccccc21`, the cell count in assay [1] was 431. Further, the inhibition in assay [1] is 14.1% (inactive); in assay [3], 22.2% (inactive); in assay [7], 14.5% (inactive); in assay [8], 15.9% (inactive). In assay [2], the inhibition of aggregation is 3.5% (inactive). Also, the nuclei count was 101% in assay [2] and 107% in assay [3]. Besides, in assay [4], the fluorescence slope is -0.385 (inactive). Moreover, the NADPH fluorescence slope in assay [5] is -4.5e-05 (inactive). The slope in assay [6] is 0.00375 (inactive).

As for `CN(C)c1ccc(NC(=O)c2ccncc2)c2ccccc12`, in assay [1], the cell count came out at 315. The inhibition in assay [1] is 2.7% (inactive); in assay [3] it was -88.6% (inactive); in assay [7] it was 15.4% (inactive); in assay [8] it was 12% (inactive). Moreover, the inhibition of aggregation in assay [2] is 6.2% (inactive). The nuclei count in assay [2] turned out to be 94.4%; in assay [3] it was 105%. For the same compound, the fluorescence slope in assay [4] is -0.316 (inactive). In addition, in assay [5], the NADPH fluorescence slope is -5.4e-05 (inactive). In addition, in assay [6], the slope is 0.00482 (inactive).

As for `CCCC(=O)OCCn1c(Br)nc2c1c(=O)[nH]c(=O)n2C`, the cell count in assay [1] was 627. The inhibition was -9.1% (inactive) in assay [1], -46.5% (inactive) in assay [3], 20.4% (inactive) in assay [7] and 15.6% (inactive) in assay [8]. In addition, the inhibition of aggregation in assay [2] is -10% (inactive). Moreover, the nuclei count in assay [2] stood at 127%; in assay [3] it was 121%. Also, the fluorescence slope in assay [4] is -0.509 (inactive). Further, the NADPH fluorescence slope in assay [5] was -3.2e-05 (inactive). The slope in assay [6] is 0.00531 (inactive).
